Assay results: PubChem BioAssay

test: EMT-state selective cytotoxicity in co-culture – imaging, PC-3E GFP, TEM4-18 mCherry, primary screen (AID 1345086); conditions: PC-3E GFP / TEM4-18 mCherry co-culture, imaging cell counts; measured here: epithelial PC-3E GFP cell survival; at 1 µM;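 note: cells exposed to compound for 72 h before imaging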

Structure (SMILES)	normalised cell number
O=c1[nH]cc(F)c(=O)[nH]1	0.82
CCc1nc(N)nc(N)c1-c1ccc(Cl)cc1	0.9
CCc1cccc2c3c([nH]c12)C(CC)(CC(=O)O)OCC3 (centres undefined)	0.9
Nc1ncn([C@@H]2O[C@H](CO)[C@@H](O)[C@H]2O)c(=O)n1	0.83
Cc1ccccc1C(OCCN(C)C)c1ccccc1 (centres undefined)	0.78
Cc1ccc(C)c(OCCCC(C)(C)C(=O)O)c1	0.82
NC(=O)c1cnccn1	0.91
CCCCCCNC(=O)n1cc(F)c(=O)[nH]c1=O	0.88
COC1=CC(=O)C[C@@H](C)[C@]12Oc1c(Cl)c(OC)cc(OC)c1C2=O	1.41
Cc1ncc([N+](=O)[O-])n1CC(C)O (centres undefined)	1.13
N[C@@H](C(=O)N[C@@H]1C(=O)N2C(C(=O)O)=C(Cl)CS[C@H]12)c1ccccc1	0.9
CO[C@@]1(NC(=O)Cc2cccs2)C(=O)N2C(C(=O)O)=C(COC(N)=O)CS[C@@H]21	0.99
OCCN1CCN(CCCN2c3ccccc3Sc3ccc(C(F)(F)F)cc32)CC1	0.78
CN(C)CCOC(c1ccc(Cl)cc1)c1ccccn1 (centres undefined)	1.14
Cc1onc(-c2c(Cl)cccc2Cl)c1C(=O)N[C@@H]1C(=O)N2[C@@H]1SC(C)(C)[C@@H]2C(=O)O	1.26
COc1cc2nc(N(C)CCCNC(=O)C3CCCO3)nc(N)c2cc1OC (centres undefined)	1.18
NS(=O)(=O)c1cc(C2(O)NC(=O)c3ccccc32)ccc1Cl (centres undefined)	1.2
CN(C)CCc1c[nH]c2ccc(C[C@H]3COC(=O)N3)cc12	1.02
Cc1ccc(-c2cc(C(F)(F)F)nn2-c2ccc(S(N)(=O)=O)cc2)cc1	1.08
CN[C@H]1CC[C@@H](c2ccc(Cl)c(Cl)c2)c2ccccc21	0.93

Structure (SMILES)	normalised cell number
O=S(=O)(O)CCS	1.08
C/C=C/C(=O)N(CC)c1ccccc1C	0.88
COc1ccc(OC)c(C(O)CNC(=O)CN)c1 (centres undefined)	1.01
Cn1cnc([N+](=O)[O-])c1Sc1ncnc2nc[nH]c12	1.13
c1ccc2[nH]c(-c3cscn3)nc2c1	0.98
CCCNCC(O)COc1ccccc1C(=O)CCc1ccccc1 (centres undefined)	1.35
NC(=O)N1c2ccccc2CC(=O)c2ccccc21	1.04
Cc1cn([C@H]2C[C@H](N=[N+]=[N-])[C@@H](CO)O2)c(=O)[nH]c1=O	1.06
CN(CCOc1ccc(CC2SC(=O)NC2=O)cc1)c1ccccn1 (centres undefined)	1.63
COc1ccccc1OCC(O)COC(N)=O (centres undefined)	1.19
OC(CCN1CCCC1)(c1ccccc1)C1CCCCC1 (centres undefined)	0.98
O=C1C(CCS(=O)c2ccccc2)C(=O)N(c2ccccc2)N1c1ccccc1 (centres undefined)	0.93
COC(=O)Nc1nc2ccc(C(=O)c3ccccc3)cc2[nH]1	0.23
CCn1cc(C(=O)O)c(=O)c2cc(F)c(N3CCN(C)CC3)cc21	1.13
CN1CCCC(n2nc(Cc3ccc(Cl)cc3)c3ccccc3c2=O)CC1 (centres undefined)	1.16
NCc1ccc(S(N)(=O)=O)cc1	0.74
Clc1ccc2c(c1)C(N1CCNCC1)=Nc1ccccc1O2	0.23
CC(C)(C)NCC(O)COc1cccc2c1C[C@H](O)[C@H](O)C2 (some centres undefined)	1.04
NS(=O)(=O)c1cc2c(cc1Cl)NC=NS2(=O)=O	0.39
